Source: PubChem
The list is not random: actives were taken first. Their share in the collection is about 1.7%.
hERG WT inh: KCNH2 (human, wildtype) channel inhibition; Q12809; U2OS, BacMam KCNH2, thallium flux FluxOr; active compounds read low; activity change, % at 1.84 µM; actives 0.37% (n = 340,000);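 active = maximum activity change below -70%; inconclusive = maximum activity change between -70% and -50%; inactive = maximum activity change above -50%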
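U2OS cells transduced with wild-type KCNH2 virus are loaded with FluxOr dye for 45 min, and thallium flux is measured in kinetic reads before and after stimulation buffer. Rate constants are normalized to DMSO controls.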
RXFP1 antag: blocks the human relaxin receptor RXFP1. Q9HBX9. HEK293-RXFP1, relaxin-stimulated cAMP HTRF, 30 min; active compounds read low. activity change, negative = inhibition, % at 57.5 µM. actives 0.59% (n = 350,000). AID 1259400;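 active = activity change of -60% or lower, but not beyond a set lower limit; inconclusive = change between -60% and -40%, or beyond the set limit; inactive = change above -40%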
RXFP1 ag: RXFP1 (human) receptor agonism; actives 0.3% (n = 370,000); Q9HBX9; Potency, µM (series often up to 57.5 µM), most hits filed as activators; HEK293T-RXFP1 cAMP TR-FRET, 30 min; response scale: percent of porcine relaxin response, buffer zero; AID 2676; active = well fitted activation curve with a large enough effect; inconclusive = small, poorly fitted or top-dose-only effect; also: nearly all actives have a fitted effect of over 60% in size
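cAMP rise read by TR-FRET after 30 min, 37C compound exposure (up to 58 uM) in RXFP1-transfected HEK293 cells with Ro 20174 present. EC50 from Hill-equation fits, with 29 nM porcine relaxin as 100% and buffer as basal.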
pAkt inh: blocks phosphorylation of Akt; Neuro2A IGF-stimulated pAkt S473 HTRF, 20 min; active compounds read low; activity change, % for hits at 50 µM; actives 0.32% (n = 360,000); in the data active = activity change below about -80%; inconclusive = mostly about -51% to -80%
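Neuro2A cells (4,500/well, DMEM with 0.5% FBS) were treated with compound at a single 50 µM final concentration, stimulated with 6 nM IGF for 20 min at 37 °C, and lysed. Phospho-Akt Ser473 was read by HTRF as 665/615 ratio ×10^4.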
KCNH2 3.1 block: blocks the human KCNH2 3.1 channel isoform; U2OS KCNH2 3.1, thallium flux FluxOr; active compounds read low; activity change, % (tested at about 1.8 µM); actives 0.95% (n = 340,000); AID 720553;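 active = maximum activity change below -70%; inconclusive = maximum activity change from -70% to -50%; inactive = maximum activity change above -50%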;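 also: thallium influx rate constant from kinetic fluorescence after stimulation buffer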
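We transduce U2OS cells with the mutant 3.1 virus, culture them overnight, load FluxOr with Red40 quencher for 45 min, then add stimulation buffer and read kinetically for 2 min to derive a normalized rate constant.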
A number is an active result; i = inactive; ? = inconclusive; nt = no result given.

SMILES | hERG WT inh | RXFP1 antag | RXFP1 ag | pAkt inh | KCNH2 3.1 block
COc1ccc(CC(=O)NCc2nn(-c3ccccc3)nc2C)cc1OC | i | i | i | i | -180
OC(CNCc1ccco1)Cn1c2ccc(Br)cc2c2cc(Br)ccc21 (stereo not drawn) | -97.9 | i | i | i | -100.2
c1ccc(Sc2ccccn2)cc1 | i | i | nt | i | i
COc1cc(NS(=O)(=O)c2ccc3c(c2)oc(=O)n3C)cc(OC)c1OC | i | i | i | i | i
COc1ccc(OC)c2[nH]c(=O)c(CCNC(=O)c3ccc(S(=O)(=O)N4CCCCC4)cc3)cc12 | i | nt | i | i | i
COc1ccc(/C(O)=C/C(=O)C(=O)Nc2c(C)n(C)n(-c3ccccc3)c2=O)cc1 | -118.9 | i | i | i | i
O=C(Nc1ccccc1[N+](=O)[O-])c1ccc(S(=O)(=O)N2CCCC2)cc1 | i | i | i | i | i
CC(C)CCOc1ccccc1Cn1c(=O)sc2ccccc21 | nt | ? | i | nt | nt
N/C(=N\OC(=O)c1cc(-c2ccccc2)nc2ccccc12)c1ccccn1 | i | i | i | i | i
O=C(COC(=O)c1ccc(NS(=O)(=O)c2cccs2)cc1)Nc1nc2c(F)c(F)c(F)cc2s1 | i | -62 | i | i | i
O=C(N/N=C/c1ccc(O)cc1)c1csc2ccccc12 | i | i | i | -107% | i
C=CCn1c(=S)[nH]c2cc(C(=O)Nc3ccc(OC)c(OC)c3)ccc2c1=O | i | i | i | i | i
Cc1ccc2c(c1)/C(=N/N1C(=O)c3ccccc3C1=O)C(=O)N2 | i | i | i | i | -155
Cc1cc(OCCCCCN2CCCC2)ccc1Cl | i | i | i | i | -86
O=C(Nc1ccccc1N1CCN(C(=O)c2ccccc2)CC1)c1ccc(Cl)cc1 | i | i | i | i | i
CC(C)[C@@H](C(=O)NC1CCN(Cc2ccccc2)CC1)N1C(=O)N2CCc3c([nH]c4ccccc34)[C@@]2(C)C1=O | ? | nt | i | i | -87
O=C(OCC(=O)c1ccc[nH]1)c1ccc(S(=O)(=O)C(F)F)cc1 | i | i | nt | i | i
Cc1c(N2CCCC2)cc2c(c1N)C(C)(C)CC2(C)C | i | -71 | i | i | i
CCN(CC)CCCNC(=O)c1cn(CC)c2ccc(S(=O)(=O)N(C)C3CCCCC3)cc2c1=O | i | i | i | i | i
CCCc1cc(C(=O)N(C2CCCCC2)C2CCCCC2)no1 | i | -70.4 | i | i | i
c1ccc(-n2cnc3cc(NCc4ccccn4)ccc32)cc1 | i | i | i | i | i
CCC(=O)N1c2ccc(S(=O)(=O)N3CCN(c4ccc([N+](=O)[O-])cc4)CC3)cc2CC1C (stereo not drawn) | i | i | i | nt | -99
CC(C)c1ccccc1NC(=S)NC(=O)C1CCCCC1 | i | -65.4 | nt | i | i
COC(=O)c1cc(Cl)c(NC(=O)/C=C/c2ccc(Cl)cc2)cc1OC | i | i | i | i | -80
COc1ccccc1OCC(=O)NCCS(=O)(=O)N1CCN(c2ccccc2)CC1 | i | i | i | i | i
SMILES | hERG WT inh | RXFP1 antag | RXFP1 ag | pAkt inh | KCNH2 3.1 block
Cc1ccc(CNC(=O)C(C)n2nc(C)c3sc4ccccc4c3c2=O)cc1 (stereo not drawn) | nt | i | 32µM | nt | nt
CS(=O)(=O)c1ccc(Cl)c(NC(=O)c2cccc(N3C(=O)CCC3=O)c2)c1 | i | i | i | i | i
COc1ccc(CC(=O)OCC(=O)N2c3ccccc3CC2C)cc1OC (stereo not drawn) | i | i | nt | i | i
COc1ccc(COC(=O)c2c(C)nn(-c3ccccc3)c2Cl)cc1 | i | i | i | i | i
CC(C)(C)c1ccc(OCCCN2CCCC2)cc1 | i | i | i | i | -86
CC(NCC(O)COCCC12CC3CC(CC(C3)C1)C2)c1ccccc1 (stereo not drawn) | i | -62.2 | i | i | i
O=C(O)CC/C(=N\NC(=O)c1ccncc1)c1ccccc1 | -134 | i | i | i | -161
CCc1ccc(CN2CCC(n3nccc3NC(=O)c3cccc(F)c3)CC2)cc1 | -110 | i | i | i | -101
COC(=O)[C@@]12CCCCN1[C@H](c1ccc(-c3cccc(Cl)c3)c(OC)c1)[C@@H]1C(=O)N(C)C(=O)[C@@H]12 | i | nt | i | i | i
COc1cc(-n2c(C)nc3cc(C(=O)N4CCOCC4)ccc32)cc(OC)c1OC | i | i | i | -114% | i
Cc1ccc2c(CN3CCN(S(=O)(=O)/C=C/c4ccccc4)CC3)cc(=O)oc2c1 | i | i | i | i | -88.5
CC(=O)N(Cc1cc(=O)[nH]c2ccccc12)c1ccc(C)cc1 | i | i | i | i | i
c1ccc(-c2ccc(OCCCNC3CCCC3)cc2)cc1 | i | ? | i | i | -92
CCOc1ccc(-n2c(=S)sc3c(=O)n(-c4ccc(F)cc4)c(SCC(=O)O)nc32)cc1 | -239 | i | i | i | i
Cc1cccc(C2N3CC4(C(C)C)CN2CC(C(C)C)(C3)C4=O)c1 (stereo not drawn) | nt | nt | i | nt | nt
Cn1c(=S)[nH]c2c(c1=O)C(C)(C)Cc1ccccc1-2 | i | i | 16µM | i | i
COc1ccc(NC(=O)N(C)C[C@H]2Oc3c(NS(=O)(=O)c4ccc(OC)cc4)cccc3C(=O)N([C@H](C)CO)C[C@@H]2C)cc1 | i | nt | nt | i | i
Cc1cccc(C(=O)O)c1NC(=O)c1ccc(F)cc1 | -194 | i | i | i | i
CCOC(=O)/C=C/C(=O)Nc1ccc(Oc2ccccc2)cc1 | i | -64 | i | i | i
Cc1ccc(C)n1-c1ccc(C(=O)N2CCOCC2)cc1 | i | i | i | -106% | i
O=C(Nc1ccnn1C1CCN(C/C=C/c2ccccc2)CC1)C1CCCC1 | i | i | i | i | -80
N#Cc1nc(-c2ccccc2F)oc1NC1CCCCC1 | i | -60 | i | i | i
CN(C)S(=O)(=O)c1ccc(N2CCCC2)c(C(=O)NNC(=O)COc2ccc(Cl)cc2)c1 | i | i | i | i | i
Cc1cc(=O)n2c(nc3ccccc32)[nH]1 | i | i | i | i | i
Cc1ccc(CSCCNC(=O)c2cccc([N+](=O)[O-])c2)cc1 | i | i | i | i | i
SMILES | hERG WT inh | RXFP1 antag | RXFP1 ag | pAkt inh | KCNH2 3.1 block
COc1ccc(N=C2C(=S)N(c3ccc(OC)cc3)C(=NS(=O)(=O)c3ccccc3)N2c2ccccc2)cc1 | i | i | nt | i | i
O=C(c1ccc(S(=O)(=O)Nc2ccccc2)cc1)N1CCCC1 | i | i | i | i | i
O=C(Nc1ccnn1C1CCN(CCCc2ccccc2)CC1)c1ccccc1 | ? | i | i | i | -85
CC(=O)Nc1ccc(S(=O)(=O)NC(C(=O)O)C(C)C)cc1 (stereo not drawn) | i | i | nt | i | -72.0
CC(C)NC(=O)C1CCCN(S(C)(=O)=O)C1 (stereo not drawn) | i | i | i | i | i
CSC1=NC(NCCCO)c2c(sc3c2CC(C)(C)OC3)N1 (stereo not drawn) | i | i | i | -101% | i
COc1ccc(N=C2S/C(=C\c3ccc(Cl)c([N+](=O)[O-])c3)C(=O)N2CCN(C)C)cc1 | i | i | i | i | i
CCC(C)(C)n1nnnc1C(c1ccc2ncccc2c1)N1CCN(c2nc3ccccc3s2)CC1 (stereo not drawn) | i | i | i | i | -90
